Results on 14 compounds are retold here after PubChem BioAssay (NCI).

The panel holds about 83,000 compounds, 20% with a hit somewhere; the sample as a whole holds those more often.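 Assay: single dose, 48 h. Readout: percent growth (0 = no net growth; negative = cell death). Active: <10.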 Values without a mark were called inactive. Active and inactive are the calls of the source.

Common to all, as to experiment: NCI-60 one-dose screen, 48 h (100 = growth as untreated, 0 = no growth, -100 = all killed)
Common to all, as to conditions: 10 µM

Assay [1] has as its system RPMI-8226 leukemia.
Assay [2] has as its system OVCAR-8 ovarian.
In assay [3] the test system is OVCAR-5 ovarian.
For assay [4], the system named is OVCAR-4 ovarian.
Assay [5] relates to SK-OV-3 ovarian.
The subject of assay [6] is IGROV1 ovarian.
In assay [7] the test system is OVCAR-3 ovarian.
Assay [8] has as its system HS 578T breast.
The subject of assay [9] is NCI/ADR-RES ovarian.
In assay [10] the test system is T-47D breast.

For `O=C1/C(=C\c2ccc(F)cc2)CN(C(=O)c2ccccc2)C/C1=C\c1ccc(F)cc1`, the growth in [1] is -19.5% (active); in assay [2], 3.54% (active); in assay [3], 78.6%; in assay [4] it was 27.3%; in assay [5], 74.6%; in assay [6], 21.8%. Moreover, the growth is 11.3% in assay [7], 28.1% in assay [8], 24.8% in assay [9] and 57% in [10].

For the compound `O=C(O)CCCCSc1ncnc2nc[nH]c12`, the growth in assay [1] was 108%; in assay [2], 98.3%; in assay [3], 102%; in assay [4], 116%; in [5], 92.9%; in assay [6] it was 97.5%. Besides, the growth is 100% in assay [7], 122% in [8], 107% in assay [9] and 97.2% in assay [10].

`COc1ccc(/C=C/C(C)=N/OCC(=O)O)cc1`: the growth is 102% in assay [1]; 105% in assay [2]; 109% in assay [3]; 106% in assay [4]; 101% in assay [5]; 106% in assay [6]. Besides, the growth in [7] was 113%; in assay [8], 113%; in assay [9], 106%; in assay [10] it was 93.5%.

Consider `COc1ccc2c(c1)O/C(=C\c1ccc([N+](=O)[O-])o1)C2=O`, for which the growth is -10.7% (active) in assay [1]; -8.18% (active) in assay [2]; 12.4% in assay [3]; -1.31% (active) in assay [4]; 67.6% in [5]; -14.2% (active) in [6]. Besides, the growth in assay [7] was -8.36% (active); in assay [8] it was 21.4%; in assay [9], 16%; in assay [10], -0.109% (active).

`O=C(Nc1ccccc1)Nc1cccc(-n2cc(-c3ccncc3)c(-c3ccc(O)c(Cl)c3)n2)c1`: the growth in assay [1] is 9.53% (active); in [2], 42.7%; in [3], 91.1%; in assay [4], 72.8%; in assay [5], 58.6%; in assay [6] it was 89.7%. The growth in assay [7] was 73.8%; in assay [8], 40%; in assay [9] it was 83.2%; in [10], 44.6%.

For `CC(C)(Cl)CCC1=C(Cl)C(=O)c2ccccc2C1=O`, the growth in assay [1] is -28.9% (active); in assay [2], 68%; in [3], 101%; in assay [4], 11.5%; in assay [5] it was 92.6%; in [6], 39.7%. Besides, the growth was 22.9% in [7], 62.6% in [8], 62.9% in assay [9] and -38.7% (active) in assay [10].

Regarding `Fc1cc(C(F)(F)F)ccc1-c1cncnc1NC1CCCCCC1`, the growth in [1] was 76.1%; in assay [2], 87.1%; in [3], 106%; in assay [4], 85.3%; in assay [5], 101%; in assay [6] it was 96.8%. For the same compound, the growth in assay [7] is 109%; in [8], 102%; in [9], 91.4%; in assay [10], 91.8%.

For the compound `O=C(Nc1cccc(-n2cc(-c3ccncc3)c(-c3ccc(O)c(Cl)c3)n2)c1)c1cccc(C(F)(F)F)c1`, the growth in assay [1] was 13.4%; in [2], 18.4%; in assay [3] it was 89.4%; in [4] it was 51.2%; in [5], 71.2%; in assay [6], 51.6%. Besides, the growth is 45.1% in [7], 41.2% in assay [8], 35.1% in [9] and 15% in assay [10].

For `CN(C)CCOc1nc2ccccc2c2c1-c1ccc(Cl)cc1C2=O`, the growth is -23.4% (active) in assay [1]; 2.21% (active) in [2]; 18.3% in assay [3]; -6.28% (active) in assay [4]; 11.5% in assay [5]; -27.9% (active) in assay [6]. Further, the growth in [7] was -21.4% (active); in [8] it was -13.3% (active); in assay [9], -6.87% (active); in [10], 11.9%.

Consider `CC1=C(N2CCOCC2)C(N2CCOCC2)=C(C)C(=O)C1=O`, for which the growth in [1] was 105%; in assay [2], 97.2%; in [3], 97.6%; in [4], 104%; in assay [5], 105%; in assay [6], 101%. For the same compound, the growth in assay [7] is 109%; in [8], 109%; in assay [9], 110%; in assay [10], 95.1%.

As for `CC(C)(C#N)Nc1ccccc1`, the growth in [1] is 105%; in assay [2] it was 105%; in assay [3], 100%; in [4], 99.5%; in assay [5] it was 106%; in assay [6], 121%. The growth in assay [7] was 124%; in [8] it was 105%; in [9], 116%; in assay [10], 102%.

Take `COc1cc2nc(Nc3cccc(C(=O)O)c3)nc(N)c2cc1OC`: the growth in assay [1] is 307%; in assay [2] it was 105%; in assay [3], 114%; in assay [4] it was 103%; in [5] it was 107%; in assay [6] it was 16.4%. In addition, the growth in assay [7] is 101%; in assay [8], 93.4%; in assay [9] it was 133%; in assay [10] it was 105%.

For `O=C(c1ccc(Cl)cc1Cl)N1CCOCC1`, the growth in assay [1] was 95.9%; in assay [2], 104%; in assay [3], 96%; in [4], 98.9%; in assay [5] it was 98.5%; in assay [6] it was 105%. Moreover, the growth in assay [7] was 109%; in [8], 107%; in assay [9], 96.5%; in assay [10], 92.3%.

Turning to `COc1cc(/C=C2\CCCC3=C2N=C2SC=NN2C3c2cc(OC)c(OC)c(OC)c2)cc(OC)c1OC` (stereo not given), the growth in [1] is -22.5% (active); in assay [2] it was 9.84% (active); in assay [3], 91.9%; in assay [4], 47%; in assay [5] it was 57.4%; in [6] it was 29%. The growth in [7] was 29.3%; in [8], 42.8%; in assay [9], 18.5%; in assay [10], 61.4%.
